Data published in the supplement of paper PMC9948646.

Tested on: gramicidin D channels in DC22:1PC lipid vesicles (bilayer-modifying potency)
Assay: initial Tl+ fluorescence quench rate relative to no-drug control (NormRate, gramicidin monomer-dimer shift) (ratio (fold of control)); higher = stronger bilayer-modifying effect (equilibrium shifted toward conducting dimers), active = 1.5 or more
Conditions: 10 µM; lipid concentration 50 µM; temperature: 25 °C
Description: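 Stopped-flow fluorescence quench assay: ANTS-loaded DC22:1PC large unilamellar vesicles doped with gramicidin D (1:2000), 50 µM lipid, equilibrated 10 min with 10 µM drug (0.1% DMSO), mixed with Tl+ quench buffer at 25°C. Initial quench rate (Tl+ influx) was fitted with a modified stretched exponential and normalised to the no-drug control rate (NormRate); duplicates from two independent LUV preparations (triplicates for 7 drugs).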

SMILES	initial Tl+ fluorescence quench rate
C[C@H](C(N)=O)N1CCCC[C@H]1c1ccc(OCc2cccc(F)c2)cc1	1.21 (inactive)
O=C1COCc2ccc(Br)cc2N1Cc1ccc(C(F)(F)F)cc1	1.55 (active)
CS(=O)(=O)c1cccc(-c2cnc3[nH]cc(-c4ccc(CCC(=O)O)cc4)c3c2)c1	1.09 (inactive)
Nc1ncnc2c1c(Cc1cccc3ccccc13)nn2CC1CCNCC1	1.15 (inactive)
Cc1ccc2[nH]c([C@H]3CCCNC3)c(-c3ccncc3)c2c1	1.42 (inactive)
CC(C)(C)c1cc(C(=O)N2CCN(c3nccnc3C#N)CC2)n(Cc2ccccc2)n1	1.21 (inactive)
CCCCc1ccc(NC(=O)Nc2ccc(O[C@H]3CCCC[C@@H]3N(C)c3ccccc3)c(F)c2)cc1	1.35 (inactive)
Cc1cc(OCC(=O)Nc2ccc(C(C)C)cc2)n(C)c(=O)c1C#N	1.25 (inactive)
Cc1cccc(NC(=O)c2cc(S(=O)(=O)N(C)c3ccc(F)cc3)ccc2Cl)n1	1.5 (active)
CC(C)(C)OC(=O)N1CCN(c2nccc(-c3ccc(-c4ccc(Cl)cc4)s3)n2)CC1	1.28 (inactive)
CC[P](CC)(CC)=[Au][S][C@H]1O[C@@H](COC(C)=O)[C@H](OC(C)=O)[C@@H](OC(C)=O)[C@@H]1OC(C)=O	1.07 (inactive)
c1ccc2c(c1)CN(CC1CC1)CC1(CCN(Cc3c[nH]c4cnccc34)CC1)O2	1.06 (inactive)
O=C(NC1CC1)c1ccc(N2CCC(Cc3ccccc3)CC2)nc1	1.43 (inactive)
O=C(CCC1CCCCC1)Nc1cccc(-c2nnc(-c3ccco3)o2)c1	1.57 (active)
COc1ccc2nc(C)cc(OCC(=O)NCc3ccccc3)c2c1	1.06 (inactive)
[H]/N=C(/N)Nc1ccc(-c2ccc(-c3ccc(N/C(N)=N/[H])cc3Cl)o2)c(Cl)c1	1.53 (active)
Cc1ccccc1CN1CCC(O)(c2ccc(Cl)c(C(F)(F)F)c2)CC1	1.14 (inactive)
N#Cc1ccc(-c2cnc(N)c(-c3ccc(C(N)=O)cc3)n2)cc1	1.28 (inactive)
C[C@H](C(N)=O)N1CCCC[C@@H]1c1ccc(OCc2cccc(F)c2)cc1	2.68 (active)

SMILES	initial Tl+ fluorescence quench rate
CCCCOC(=O)Nc1cc2nc(C3CCCCC3)[nH]c2cc1N1CCCC1	1.33 (inactive)
COc1ccc(Nc2ccccc2NC(=O)c2ccc(O)nc2)cc1	1.03 (inactive)
COc1cc(NC(=O)Cc2nn(C)c(=O)c3ccccc23)ccc1Cl	1.11 (inactive)
O=C(NC1CC1)c1ccc(N2CCOc3ccc(Cl)cc32)s1	3.52 (active)
CS(=O)(=O)N1CCC(CCn2nc(Cc3cccc4ccccc34)c3c(N)ncnc32)CC1	1.95 (active)
NS(=O)(=O)c1cccc(-c2ccc3ncc(N4CCOCC4)nc3c2)c1	1.41 (inactive)
CC(C)(CN)c1nc(-c2ccc(Cl)c(O)c2)c(-c2ccnc(N)n2)[nH]1	1.15 (inactive)
Brc1cncc(-c2cc(NCCCn3ccnc3)nc(-c3ccccc3)n2)c1	2.73 (active)
COc1cccc2c(C)nc(N=C(N)N)nc12	1.08 (inactive)
N#CCN(CCCCN1CCN(c2ccc(F)cc2)CC1)C(=O)OCc1ccccc1	1.5 (inactive)
[H]/N=C(\Nc1ccc(Cl)cc1)Nc1nc(C)cc(NCCc2ccccc2)n1	3.21 (active)
O=C(N[C@H](Cc1ccccc1)C(=O)Nc1ccccc1N1CCOCC1)c1cccs1	1.21 (inactive)
CCOc1ccccc1C(=O)Nc1cccc(-c2nc3ncccn3c2C)c1	1.48 (inactive)
CC(C)(C)n1nc(Cc2cccc3ccccc23)c2c(N)ncnc21	2.86 (active)
COc1ccc(C2=NN(C3CCCCCC3)C(=O)C2(C)C)cc1OCc1ccccn1	1.8 (active)
Cc1ccc(-c2cc(C(=O)Nc3cccnc3)c3cc(Br)ccc3n2)cc1	2.5 (active)
CC(C)(C)[C@H]1CC[C@H](CC2=C(O)C(=O)c3ccccc3C2=O)CC1	1.31 (inactive)
CCCCCCCCCCCCCCCCOP(=O)([O-])OCC[N+](C)(C)C	2.31 (active)
Cc1cc(Nc2ccncc2)n2nc(C)c(-c3ccccc3Cl)c2n1	1.03 (inactive)
